Measurements reported in ChEMBL document CHEMBL1961873, “Compounds: GSK PKIS; Assays: Nanosyn kinase panel” (2012).
“And” between values parts separate entries of the source, which are not always exact repeats. Equal values may be shown once.

What was measured:
[1] = tested on: Tyrosine-protein kinase ABL1 (Homo sapiens), P00519 [T315I]; settings: at 1 µM
[2] = tested on: Tyrosine-protein kinase ABL1 (Homo sapiens), P00519 [Y253F]; settings: at 0.1 µM
[3] = tested on: Tyrosine-protein kinase ABL1 (Homo sapiens), P00519 [Y253F]; settings: at 1 µM
[4] = biological target: Tyrosine-protein kinase ABL1 (Homo sapiens) (UniProt P00519); settings: at 0.1 µM
[5] = biological target: Tyrosine-protein kinase ABL1 (Homo sapiens) (UniProt P00519); settings: at 1 µM
[6] = biological target: ALK tyrosine kinase receptor (Homo sapiens) (UniProt Q9UM73); settings: at 0.1 µM
[7] = biological target: ALK tyrosine kinase receptor (Homo sapiens) (UniProt Q9UM73); settings: at 1 µM
[8] = biological target: Tyrosine-protein kinase ABL2 (Homo sapiens) (UniProt P42684); settings: at 0.1 µM
[9] = biological target: Tyrosine-protein kinase ABL2 (Homo sapiens) (UniProt P42684); settings: at 1 µM
[10] = biological target: Tyrosine-protein kinase receptor UFO (Homo sapiens) (UniProt P30530); settings: at 0.1 µM;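 further: values are mean percent inhibition of AXL from the GSK PKIS screen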
Chain of Tyrosine-protein kinase receptor UFO (Homo sapiens) (P30530 whole entry): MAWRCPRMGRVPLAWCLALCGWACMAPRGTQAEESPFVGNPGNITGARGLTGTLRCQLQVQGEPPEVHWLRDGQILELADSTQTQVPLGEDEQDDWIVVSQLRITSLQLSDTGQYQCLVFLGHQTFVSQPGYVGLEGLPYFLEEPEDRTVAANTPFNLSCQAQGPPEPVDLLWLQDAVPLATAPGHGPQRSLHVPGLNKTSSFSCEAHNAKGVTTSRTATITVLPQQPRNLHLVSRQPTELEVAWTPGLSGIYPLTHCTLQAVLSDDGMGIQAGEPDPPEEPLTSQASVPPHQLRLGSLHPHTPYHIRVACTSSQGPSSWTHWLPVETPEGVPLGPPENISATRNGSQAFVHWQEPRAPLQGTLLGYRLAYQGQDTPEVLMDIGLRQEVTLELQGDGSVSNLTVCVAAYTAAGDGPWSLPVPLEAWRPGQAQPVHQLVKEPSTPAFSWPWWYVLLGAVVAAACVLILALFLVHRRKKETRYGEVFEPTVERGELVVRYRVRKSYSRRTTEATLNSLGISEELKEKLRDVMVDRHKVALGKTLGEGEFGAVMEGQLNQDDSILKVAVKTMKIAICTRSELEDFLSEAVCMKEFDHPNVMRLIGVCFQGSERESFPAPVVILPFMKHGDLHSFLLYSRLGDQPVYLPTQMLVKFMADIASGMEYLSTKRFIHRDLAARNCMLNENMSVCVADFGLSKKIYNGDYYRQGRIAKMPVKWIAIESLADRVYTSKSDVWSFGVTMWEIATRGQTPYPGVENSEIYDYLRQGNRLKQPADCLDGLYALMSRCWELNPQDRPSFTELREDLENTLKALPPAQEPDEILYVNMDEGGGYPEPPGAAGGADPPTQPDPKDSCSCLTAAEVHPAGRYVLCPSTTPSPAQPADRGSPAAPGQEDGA

Chain of Tyrosine-protein kinase ABL2 (Homo sapiens) (P42684 whole entry): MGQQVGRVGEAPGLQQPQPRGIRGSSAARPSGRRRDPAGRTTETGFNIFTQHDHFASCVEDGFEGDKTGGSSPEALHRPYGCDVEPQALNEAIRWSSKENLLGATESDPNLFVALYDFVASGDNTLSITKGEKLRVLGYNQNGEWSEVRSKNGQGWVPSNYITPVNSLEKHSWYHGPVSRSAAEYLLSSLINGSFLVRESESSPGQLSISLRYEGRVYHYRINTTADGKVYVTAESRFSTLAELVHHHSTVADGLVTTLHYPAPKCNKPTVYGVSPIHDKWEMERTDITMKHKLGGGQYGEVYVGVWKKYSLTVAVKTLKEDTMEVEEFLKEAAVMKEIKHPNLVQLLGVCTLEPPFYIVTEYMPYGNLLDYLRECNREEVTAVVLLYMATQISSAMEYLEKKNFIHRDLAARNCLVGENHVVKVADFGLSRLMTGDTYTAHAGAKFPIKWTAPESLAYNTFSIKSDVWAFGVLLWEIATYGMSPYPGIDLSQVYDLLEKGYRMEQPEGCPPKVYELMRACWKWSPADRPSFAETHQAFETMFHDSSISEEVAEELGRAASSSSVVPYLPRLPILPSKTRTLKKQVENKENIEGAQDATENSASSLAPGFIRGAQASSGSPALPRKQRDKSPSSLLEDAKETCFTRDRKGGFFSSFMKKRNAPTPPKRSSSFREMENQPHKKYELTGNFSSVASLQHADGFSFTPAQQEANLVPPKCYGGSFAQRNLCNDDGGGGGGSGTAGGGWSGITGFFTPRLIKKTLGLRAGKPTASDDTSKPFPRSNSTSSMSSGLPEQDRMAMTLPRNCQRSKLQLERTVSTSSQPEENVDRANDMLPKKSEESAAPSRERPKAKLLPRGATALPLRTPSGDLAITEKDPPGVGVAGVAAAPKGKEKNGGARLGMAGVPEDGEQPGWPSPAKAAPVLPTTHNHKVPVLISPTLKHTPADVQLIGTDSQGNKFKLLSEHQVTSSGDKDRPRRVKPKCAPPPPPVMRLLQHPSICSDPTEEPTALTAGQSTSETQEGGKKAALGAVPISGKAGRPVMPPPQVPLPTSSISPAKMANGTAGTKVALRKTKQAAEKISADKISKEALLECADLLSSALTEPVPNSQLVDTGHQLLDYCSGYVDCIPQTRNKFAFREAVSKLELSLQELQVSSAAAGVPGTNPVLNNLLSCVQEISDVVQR
Chain of ALK tyrosine kinase receptor (Homo sapiens) (Q9UM73 19-1620 limits assumed): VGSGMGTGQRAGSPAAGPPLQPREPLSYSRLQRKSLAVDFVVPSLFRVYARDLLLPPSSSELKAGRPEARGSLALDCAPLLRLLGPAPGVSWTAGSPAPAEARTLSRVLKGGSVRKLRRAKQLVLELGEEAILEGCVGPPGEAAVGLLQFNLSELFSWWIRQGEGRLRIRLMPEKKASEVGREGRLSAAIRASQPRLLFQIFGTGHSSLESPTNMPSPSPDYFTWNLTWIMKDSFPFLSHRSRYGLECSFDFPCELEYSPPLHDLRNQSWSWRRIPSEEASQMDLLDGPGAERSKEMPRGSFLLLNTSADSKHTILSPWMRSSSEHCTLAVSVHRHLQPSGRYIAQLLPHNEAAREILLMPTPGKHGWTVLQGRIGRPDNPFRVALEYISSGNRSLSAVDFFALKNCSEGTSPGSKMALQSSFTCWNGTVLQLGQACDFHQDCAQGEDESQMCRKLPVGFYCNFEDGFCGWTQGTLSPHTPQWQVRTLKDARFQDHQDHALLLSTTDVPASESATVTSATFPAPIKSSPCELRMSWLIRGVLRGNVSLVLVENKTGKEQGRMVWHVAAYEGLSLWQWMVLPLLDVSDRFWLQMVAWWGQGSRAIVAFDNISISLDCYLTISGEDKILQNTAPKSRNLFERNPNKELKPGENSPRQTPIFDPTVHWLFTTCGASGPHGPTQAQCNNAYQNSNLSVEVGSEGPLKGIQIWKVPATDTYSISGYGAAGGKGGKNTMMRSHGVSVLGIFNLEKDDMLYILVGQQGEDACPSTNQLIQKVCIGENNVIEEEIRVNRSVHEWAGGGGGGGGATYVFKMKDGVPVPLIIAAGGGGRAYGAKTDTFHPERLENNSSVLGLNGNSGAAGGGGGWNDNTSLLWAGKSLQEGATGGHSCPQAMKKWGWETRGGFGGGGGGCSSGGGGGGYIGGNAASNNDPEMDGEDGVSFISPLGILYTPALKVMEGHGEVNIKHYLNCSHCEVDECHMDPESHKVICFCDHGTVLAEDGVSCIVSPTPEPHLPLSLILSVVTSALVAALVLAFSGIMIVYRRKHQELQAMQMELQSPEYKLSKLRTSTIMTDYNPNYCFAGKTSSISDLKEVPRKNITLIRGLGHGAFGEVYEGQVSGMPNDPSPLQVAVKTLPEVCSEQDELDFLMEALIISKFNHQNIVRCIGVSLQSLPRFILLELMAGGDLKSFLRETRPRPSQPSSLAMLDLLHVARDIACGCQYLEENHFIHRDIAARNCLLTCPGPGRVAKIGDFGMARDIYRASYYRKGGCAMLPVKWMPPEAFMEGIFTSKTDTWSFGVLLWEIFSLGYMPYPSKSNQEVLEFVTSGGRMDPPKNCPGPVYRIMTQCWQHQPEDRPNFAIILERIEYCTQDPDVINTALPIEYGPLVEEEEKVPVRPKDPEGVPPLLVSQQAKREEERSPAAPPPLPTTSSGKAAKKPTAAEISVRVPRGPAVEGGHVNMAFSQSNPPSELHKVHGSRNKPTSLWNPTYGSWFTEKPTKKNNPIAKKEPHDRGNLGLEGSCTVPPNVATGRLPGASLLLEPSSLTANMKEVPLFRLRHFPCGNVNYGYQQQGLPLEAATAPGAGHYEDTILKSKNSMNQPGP

| SMILES | inhibition [1] | inhibition [2] | inhibition [3] | inhibition [4] | inhibition [5] | inhibition [6] | inhibition [7] | inhibition [8] | inhibition [9] | inhibition [10] |
| --- | --- | --- | --- | --- | --- | --- | --- | --- | --- | --- |
| CN1CCC(C(=O)Nc2n[nH]c3nc(-c4ccc(O)cc4)c(Br)cc23)CC1 | 22.5% and 15.6% | 3.92% and 2.19% | 15.1% and 9.74% | 0.28% and 3.94% | 10.7% and 12.2% | 2.7% and 5.6% | 31.6% and 35.4% | -0.95% and 2.31% | 4.33% and 4.83% | -5.65% and -3.46% |
| CN1CCN(Cc2ccc(-c3cc4ncnc(Nc5ccc(OCc6cccc(F)c6)c(Cl)c5)c4s3)o2)CC1 | 16.3% and 19.7% | 4.69% and 4.76% | 12.2% and 15.9% | 3.24% and 4% | 9.31% and 11% | 2.64% and 4.3% | 8.37% and 11.1% | 3.03% and 4.53% | 5.38% and 10.7% | -3.61% and -5.96% |
| CS(=O)(=O)CCNCc1ccc(-c2ccc3ncnc(Nc4ccc(OCc5ccccc5)cc4)c3c2)o1 | 4.95% | 2.39% | 4.13% | 5.38% | 5.59% | 2.33% | 2.76% | 2.73% | 4.87% | -3.92% |
| CN(C)CCNC(=O)Nc1ccc(N(C)c2ccnc(Nc3ccc(CS(C)(=O)=O)cc3)n2)cc1 | 14.5% | 7.05% | 14.7% | 5.68% | 19.6% | 3.32% | 11.7% | 5.95% | 16.8% | -5.4% |
| N#Cc1cccc(Nc2ncc(-c3ccccc3)o2)c1 | 10.4% | 4.28% | 21.7% | 3.9% | 20.6% | 1.63% | 2.63% | 4.38% | 20.3% | -2.1% |
| Cc1nnc(-c2cccc(-c3ccc(C(=O)NCC4CC4)cc3)c2)o1 | 5.17% | 2.61% | 4.27% | 5.41% | 9.95% | 3.15% | 5.21% | 3.81% | 9.01% | -9.15% |
| COc1c(C(N)=O)cc(-c2ccc(Cl)cc2)cc1-c1ccc(S(N)(=O)=O)cc1 | 2.49% | 2.41% | 4.61% | 3.19% | 3.54% | 5.82% | 7.26% | 2.13% | 3.9% | -6.59% |
| N#Cc1ccc2c(-c3ccnc(NC4CC4)n3)c(-c3ccc(F)cc3)nn2c1 | 1.49% | -0.67% | 3.58% | -0.74% | 6.61% | 0.92% | 0.32% | 0.94% | 5.29% | -4.43% |
| CCS(=O)(=O)c1ccc(OC)c(Nc2ncc(-c3cccc(F)c3)o2)c1 | 25.1% | 52.5% | 90.2% | 39.8% | 77.5% | 4.12% | 7.35% | 32.8% | 74.6% | -6.71% |
| CN1CCC(n2cnc(-c3ccc(F)cc3)c2-c2ccnc(NCCO)n2)CC1 | 6.42% | 2.79% | 4.11% | 3.67% | 6.5% | 3.71% | 5.43% | 3.07% | 2.99% | -4.58% |
| CCS(=O)(=O)c1ccc(OC)c(Nc2ncc(-c3cccc(C(C)=O)c3)o2)c1 | 8.41% | 25.4% | 72.3% | 13.4% | 60.2% | 2.32% | 2.87% | 13% | 60.8% | -3.14% |
| O=C(O[C@H]1CN[C@H](C#Cc2cc3ncnc(Nc4ccc5c(ccn5Cc5cc(F)ccc5F)c4)c3s2)C1)N1CCOCC1 | 3.69% | 2.24% | 4.4% | 3.14% | 3.38% | 4.15% | 4.73% | 1.18% | 1.47% | -7.4% |
| COc1cc(Nc2ncc(-c3ccccc3)o2)cc(OC)c1 | 13.2% | 13.2% | 50.9% | 8.41% | 35.4% | 2.73% | 4.06% | 5.68% | 29.4% | -6.45% |
| FC(F)(F)CNc1nccc(-c2cnn3ncccc23)n1 | 0.38% | 0.37% | 2.04% | 1.87% | 4% | 2.79% | 3.31% | 0.3% | 3.29% | -3.79% |
| CC1=C(C(=O)Nc2ccc3[nH]ncc3c2)C(c2ccc(F)cc2)N=C(c2ccc(C(F)(F)F)nc2)N1 (stereo not given) | 2.27% | 3.86% | 2.79% | 3.97% | 10.4% | 4.23% | 4.29% | 3.72% | 8.41% | -1.91% |
| COc1ccccc1-c1cc(/C=C2\C(=O)Nc3ncc(Br)cc32)cc(Br)c1O | 5.39% | 5.65% | 20% | 4.63% | 27.9% | 2.62% | 6.47% | 3.44% | 15.1% | -9.46% |
